According to the supplement of paper PMC11732987, “Enantioselective OTUD7B fragment discovery through chemoproteomics screening and high-throughput optimisation” (Communications Chemistry, 2025):

Assays:
Experiment in all cases: log2 ratio of Biotin-Ahx-Ub-VS probe labelling (compound/DMSO); higher = less target engagement, active = hit call of the paper (q ≤ 0.05, log2 ratio ≤ -1)
Details in all cases: treatment time: 3 h
[1] = compound: CN(Cc1cccc(Br)c1)C(=O)CCl
Method in brief: (§1)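 HEK293T lysate (495 µg per sample, in Tris/CHAPS/IGEPAL buffer with protease inhibitors) was treated in triplicate with compound at 50 or 200 µM or with DMSO for 3 h. It was then treated with Biotin-Ahx-Ub-VS (0.5 µM final) for 1 h. Labelled DUBs were NeutrAvidin-enriched, digested with LysC and trypsin, and run by diaPASEF LC-MS/MS. Median-normalised label-free quantities gave average log2 ratios compound/DMSO by unpaired t-test, using proteins with ≥2 unique peptides.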

[2] = compound: CN(Cc1cccc(OCc2ccccc2C)c1)C(=O)CCl
Method in brief: as §1

[3] = compound: CN(Cc1ccccc1)C(=O)CCl
Method in brief: as §1

[4] = compound: COc1ccc(CN(C)C(=O)CCl)cc1
Method in brief: as §1

[5] = compound: COc1cccc(CN(CCCc2ccccc2)C(=O)CCl)c1
Method in brief: as §1

[6] = compound: ClCC(=O)N1CCc2cc(Cl)c(Cl)cc2C1
Method in brief: as §1

[7] = compound: ClCC(=O)N1CCc2nc(ncc2C1)-c1ccccc1
Method in brief: as §1

[8] = compound: ClCC(=O)N1CCc2nocc2C1
Method in brief: as §1

[9] = compound: ClCC(=O)N1CCc2scc(Br)c2C1
Method in brief: as §1

[10] = compound: ClCC(=O)NC(C1CCCC1)c1cccs1
Method in brief: as §1

[11] = compound: ClCC(=O)NC1CCCc2ccccc12
Method in brief: as §1

[12] = compound: ClCC(=O)NC1CCOc2ccc(Cl)cc12
Method in brief: as §1

[13] = compound: ClCC(=O)NC1CCSc2ccccc12
Method in brief: as §1

[14] = compound: ClCC(=O)N[C@H]1CCCc2ccccc12
Method in brief: as §1

[15] = compound: Fc1ccc(N2CCN(c3nc4c(CN(C(CCl)=O)CC4)cn3)CC2)cc1.Cl.Cl
Method in brief: as §1

Measured: log2 ratio of Biotin-Ahx-Ub-VS probe labelling

FAM105A (UniProt Q9NUU6)
UniProt Q9NUU6, sequence (Q9NUU6 whole entry): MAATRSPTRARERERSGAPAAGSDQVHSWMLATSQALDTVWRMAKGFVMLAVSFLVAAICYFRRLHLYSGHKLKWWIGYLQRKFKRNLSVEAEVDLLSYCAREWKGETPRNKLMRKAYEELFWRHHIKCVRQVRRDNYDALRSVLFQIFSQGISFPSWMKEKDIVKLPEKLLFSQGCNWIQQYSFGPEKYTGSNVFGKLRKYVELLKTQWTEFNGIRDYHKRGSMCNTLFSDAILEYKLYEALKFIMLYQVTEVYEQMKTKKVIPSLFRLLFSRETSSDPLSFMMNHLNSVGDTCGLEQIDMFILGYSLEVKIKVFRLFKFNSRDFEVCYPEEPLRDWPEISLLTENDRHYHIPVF
inactive: [1]; compound concentration: 50uM -0.187 | [1]; compound concentration: 200uM -0.00846 | [2]; compound concentration: 50uM -0.255 | [2]; compound concentration: 200uM -0.114 | [3]; compound concentration: 50uM -0.198 | [3]; compound concentration: 200uM 0.0229 | [4]; compound concentration: 50uM -0.0227 | [4]; compound concentration: 200uM -0.0524 | [5]; compound concentration: 50uM -0.219 | [5]; compound concentration: 200uM -0.197 | [6]; compound concentration: 50uM 0.119 | [6]; compound concentration: 200uM -0.429 | [7]; compound concentration: 50uM -0.124 | [7]; compound concentration: 200uM -0.242 | [8]; compound concentration: 50uM -0.252 | [8]; compound concentration: 200uM -0.149 | [9]; compound concentration: 50uM 0.049 | [9]; compound concentration: 200uM -0.0833 | [10]; compound concentration: 50uM 0.0872 | [10]; compound concentration: 200uM 0.0369 | [11]; compound concentration: 50uM -0.0884 | [11]; compound concentration: 200uM -0.0754 | [12]; compound concentration: 50uM -0.148 | [12]; compound concentration: 200uM -0.0677 | [13]; compound concentration: 50uM 0.0795 | [13]; compound concentration: 200uM -0.0897 | [14]; compound concentration: 50uM 0.0155 | [14]; compound concentration: 200uM -0.0104 | [15]; compound concentration: 50uM 0.239 | [15]; compound concentration: 200uM -0.443

USP15 (UniProt Q9Y4E8)
UniProt Q9Y4E8, sequence (Q9Y4E8 whole entry): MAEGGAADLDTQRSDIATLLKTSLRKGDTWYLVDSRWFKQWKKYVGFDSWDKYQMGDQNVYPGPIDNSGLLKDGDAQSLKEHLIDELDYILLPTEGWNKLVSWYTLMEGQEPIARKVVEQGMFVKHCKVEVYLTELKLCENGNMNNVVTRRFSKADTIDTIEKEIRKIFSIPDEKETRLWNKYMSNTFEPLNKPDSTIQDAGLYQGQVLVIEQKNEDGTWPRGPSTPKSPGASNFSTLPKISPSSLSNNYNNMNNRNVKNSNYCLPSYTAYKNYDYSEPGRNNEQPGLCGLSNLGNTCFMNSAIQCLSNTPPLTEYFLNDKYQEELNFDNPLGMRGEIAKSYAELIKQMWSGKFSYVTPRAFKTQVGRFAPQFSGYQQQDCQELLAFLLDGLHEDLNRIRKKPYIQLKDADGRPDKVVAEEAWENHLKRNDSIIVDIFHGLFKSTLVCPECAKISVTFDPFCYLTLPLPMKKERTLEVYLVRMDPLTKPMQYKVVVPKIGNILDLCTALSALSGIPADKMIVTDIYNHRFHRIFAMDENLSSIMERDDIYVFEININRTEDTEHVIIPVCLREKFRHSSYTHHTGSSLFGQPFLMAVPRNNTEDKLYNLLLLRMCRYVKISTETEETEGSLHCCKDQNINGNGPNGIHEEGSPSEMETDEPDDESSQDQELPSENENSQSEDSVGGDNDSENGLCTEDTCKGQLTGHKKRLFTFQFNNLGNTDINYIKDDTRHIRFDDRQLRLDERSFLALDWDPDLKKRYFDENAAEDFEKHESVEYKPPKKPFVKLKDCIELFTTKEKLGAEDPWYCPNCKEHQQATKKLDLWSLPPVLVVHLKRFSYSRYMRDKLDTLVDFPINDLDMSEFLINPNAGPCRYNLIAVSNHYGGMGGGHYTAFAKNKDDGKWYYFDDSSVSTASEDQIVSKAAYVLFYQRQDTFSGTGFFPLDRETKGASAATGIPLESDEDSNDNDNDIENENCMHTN
active: [6]; compound concentration: 200uM -1.85 | [7]; compound concentration: 200uM -1.06 | [9]; compound concentration: 200uM -1.88 | [15]; compound concentration: 200uM -1.58
inactive: [1]; compound concentration: 50uM -0.321 | [1]; compound concentration: 200uM -0.664 | [2]; compound concentration: 50uM -0.611 | [2]; compound concentration: 200uM -0.533 | [3]; compound concentration: 50uM -0.368 | [3]; compound concentration: 200uM -0.462 | [4]; compound concentration: 50uM -0.242 | [4]; compound concentration: 200uM -0.334 | [5]; compound concentration: 50uM -0.289 | [5]; compound concentration: 200uM -0.43 | [6]; compound concentration: 50uM -0.407 | [7]; compound concentration: 50uM -0.105 | [8]; compound concentration: 50uM -0.404 | [8]; compound concentration: 200uM -0.641 | [9]; compound concentration: 50uM -0.779 | [10]; compound concentration: 50uM 0.0422 | [10]; compound concentration: 200uM -0.0218 | [11]; compound concentration: 50uM -0.0996 | [11]; compound concentration: 200uM -0.0168 | [12]; compound concentration: 50uM -0.328 | [12]; compound concentration: 200uM -0.255 | [13]; compound concentration: 50uM 0.00954 | [13]; compound concentration: 200uM -0.189 | [14]; compound concentration: 50uM -0.0873 | [14]; compound concentration: 200uM -0.249 | [15]; compound concentration: 50uM -0.441

USP19 (UniProt O94966)
UniProt O94966, sequence (O94966 whole entry): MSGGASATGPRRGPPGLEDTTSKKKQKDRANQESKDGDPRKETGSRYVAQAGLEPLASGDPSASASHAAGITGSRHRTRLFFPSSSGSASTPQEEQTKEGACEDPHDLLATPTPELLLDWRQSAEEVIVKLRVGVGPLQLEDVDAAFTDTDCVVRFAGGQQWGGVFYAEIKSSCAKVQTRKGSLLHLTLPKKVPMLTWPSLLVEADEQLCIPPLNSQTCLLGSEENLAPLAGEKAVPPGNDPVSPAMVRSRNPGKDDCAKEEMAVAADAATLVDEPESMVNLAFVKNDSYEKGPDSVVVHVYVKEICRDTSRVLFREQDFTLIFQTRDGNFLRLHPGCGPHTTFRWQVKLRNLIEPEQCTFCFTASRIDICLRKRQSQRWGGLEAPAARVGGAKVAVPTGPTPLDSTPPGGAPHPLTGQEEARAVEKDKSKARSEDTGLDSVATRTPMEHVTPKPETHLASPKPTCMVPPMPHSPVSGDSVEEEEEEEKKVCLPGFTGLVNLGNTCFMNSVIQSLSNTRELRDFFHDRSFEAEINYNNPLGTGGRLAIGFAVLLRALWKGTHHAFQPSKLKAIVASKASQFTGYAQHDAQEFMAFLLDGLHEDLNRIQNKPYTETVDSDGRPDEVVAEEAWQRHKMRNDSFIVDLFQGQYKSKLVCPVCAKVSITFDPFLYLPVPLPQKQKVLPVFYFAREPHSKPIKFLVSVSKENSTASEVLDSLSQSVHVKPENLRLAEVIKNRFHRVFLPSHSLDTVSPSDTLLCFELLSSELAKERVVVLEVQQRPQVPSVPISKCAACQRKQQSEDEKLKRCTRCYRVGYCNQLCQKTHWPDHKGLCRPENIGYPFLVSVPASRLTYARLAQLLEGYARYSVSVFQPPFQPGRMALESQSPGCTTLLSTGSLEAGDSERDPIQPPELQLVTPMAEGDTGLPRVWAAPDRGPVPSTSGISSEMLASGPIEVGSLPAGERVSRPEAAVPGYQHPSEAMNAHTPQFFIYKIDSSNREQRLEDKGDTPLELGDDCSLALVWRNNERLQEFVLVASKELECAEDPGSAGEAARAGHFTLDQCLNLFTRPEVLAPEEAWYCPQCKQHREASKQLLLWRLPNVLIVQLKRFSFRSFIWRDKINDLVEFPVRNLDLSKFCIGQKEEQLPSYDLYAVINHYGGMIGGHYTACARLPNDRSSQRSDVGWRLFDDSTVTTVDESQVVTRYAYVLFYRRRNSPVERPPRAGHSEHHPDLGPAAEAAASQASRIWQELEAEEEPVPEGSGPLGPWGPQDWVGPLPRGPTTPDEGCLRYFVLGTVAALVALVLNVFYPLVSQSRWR
inactive: [1]; compound concentration: 50uM -0.419 | [3]; compound concentration: 50uM -0.372 | [3]; compound concentration: 200uM -0.827 | [4]; compound concentration: 50uM -0.301 | [4]; compound concentration: 200uM -0.572 | [5]; compound concentration: 50uM -0.64 | [6]; compound concentration: 50uM -0.948 | [7]; compound concentration: 50uM -0.512 | [8]; compound concentration: 50uM -0.407 | [9]; compound concentration: 50uM -0.747 | [10]; compound concentration: 50uM -0.0897 | [10]; compound concentration: 200uM -0.299 | [11]; compound concentration: 50uM -0.205 | [11]; compound concentration: 200uM -0.219 | [12]; compound concentration: 50uM -0.252 | [12]; compound concentration: 200uM -0.38 | [13]; compound concentration: 50uM -0.00658 | [13]; compound concentration: 200uM -0.393 | [14]; compound concentration: 50uM -0.0565 | [14]; compound concentration: 200uM -0.411
active: [1]; compound concentration: 200uM -1.2 | [2]; compound concentration: 50uM -1 | [2]; compound concentration: 200uM -1.76 | [5]; compound concentration: 200uM -1.37 | [6]; compound concentration: 200uM -3.11 | [7]; compound concentration: 200uM -2.01 | [8]; compound concentration: 200uM -1.17 | [9]; compound concentration: 200uM -2.35 | [15]; compound concentration: 50uM -1.25 | [15]; compound concentration: 200uM -3.86

MINDY4 (UniProt Q4G0A6)
UniProt Q4G0A6, sequence (Q4G0A6 whole entry): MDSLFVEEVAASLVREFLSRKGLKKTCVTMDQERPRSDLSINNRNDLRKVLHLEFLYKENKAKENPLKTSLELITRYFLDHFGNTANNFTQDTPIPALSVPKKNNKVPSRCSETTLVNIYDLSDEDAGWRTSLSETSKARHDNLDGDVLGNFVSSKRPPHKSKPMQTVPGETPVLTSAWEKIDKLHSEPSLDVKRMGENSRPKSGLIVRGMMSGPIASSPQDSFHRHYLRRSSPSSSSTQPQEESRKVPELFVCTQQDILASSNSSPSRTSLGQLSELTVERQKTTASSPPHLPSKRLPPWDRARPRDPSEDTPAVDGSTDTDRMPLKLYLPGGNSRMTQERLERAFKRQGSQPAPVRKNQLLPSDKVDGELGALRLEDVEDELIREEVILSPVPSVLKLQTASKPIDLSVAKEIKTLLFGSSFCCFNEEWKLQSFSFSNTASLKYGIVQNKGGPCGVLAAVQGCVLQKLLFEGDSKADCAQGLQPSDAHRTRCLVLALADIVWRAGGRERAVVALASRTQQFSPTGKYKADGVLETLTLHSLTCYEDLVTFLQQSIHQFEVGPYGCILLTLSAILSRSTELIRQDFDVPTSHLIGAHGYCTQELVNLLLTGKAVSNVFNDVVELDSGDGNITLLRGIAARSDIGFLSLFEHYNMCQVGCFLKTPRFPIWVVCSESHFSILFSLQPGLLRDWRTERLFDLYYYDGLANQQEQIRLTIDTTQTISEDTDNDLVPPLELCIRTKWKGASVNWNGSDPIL
inactive: [1]; compound concentration: 50uM 0.681 | [2]; compound concentration: 50uM 0.702 | [2]; compound concentration: 200uM 0.585 | [3]; compound concentration: 50uM 0.106 | [3]; compound concentration: 200uM -0.273 | [4]; compound concentration: 50uM 0.675 | [4]; compound concentration: 200uM 0.712 | [5]; compound concentration: 50uM 0.722 | [5]; compound concentration: 200uM 0.797 | [6]; compound concentration: 50uM 0.706 | [6]; compound concentration: 200uM 0.819 | [7]; compound concentration: 50uM 0.669 | [7]; compound concentration: 200uM 0.652 | [8]; compound concentration: 50uM 0.0993 | [8]; compound concentration: 200uM 0.614 | [9]; compound concentration: 50uM 0.589 | [9]; compound concentration: 200uM 0.525 | [10]; compound concentration: 50uM 0.738 | [10]; compound concentration: 200uM 0.487 | [11]; compound concentration: 50uM 0.639 | [11]; compound concentration: 200uM -0.0583 | [12]; compound concentration: 50uM -0.0698 | [12]; compound concentration: 200uM 0.0712 | [13]; compound concentration: 50uM 0.832 | [13]; compound concentration: 200uM -0.691 | [14]; compound concentration: 50uM 0.216 | [14]; compound concentration: 200uM 0.204 | [15]; compound concentration: 50uM 0.258 | [15]; compound concentration: 200uM 0.516
active: [1]; compound concentration: 200uM -1.19

USP28 (UniProt Q96RU2)
UniProt Q96RU2, sequence (Q96RU2 whole entry): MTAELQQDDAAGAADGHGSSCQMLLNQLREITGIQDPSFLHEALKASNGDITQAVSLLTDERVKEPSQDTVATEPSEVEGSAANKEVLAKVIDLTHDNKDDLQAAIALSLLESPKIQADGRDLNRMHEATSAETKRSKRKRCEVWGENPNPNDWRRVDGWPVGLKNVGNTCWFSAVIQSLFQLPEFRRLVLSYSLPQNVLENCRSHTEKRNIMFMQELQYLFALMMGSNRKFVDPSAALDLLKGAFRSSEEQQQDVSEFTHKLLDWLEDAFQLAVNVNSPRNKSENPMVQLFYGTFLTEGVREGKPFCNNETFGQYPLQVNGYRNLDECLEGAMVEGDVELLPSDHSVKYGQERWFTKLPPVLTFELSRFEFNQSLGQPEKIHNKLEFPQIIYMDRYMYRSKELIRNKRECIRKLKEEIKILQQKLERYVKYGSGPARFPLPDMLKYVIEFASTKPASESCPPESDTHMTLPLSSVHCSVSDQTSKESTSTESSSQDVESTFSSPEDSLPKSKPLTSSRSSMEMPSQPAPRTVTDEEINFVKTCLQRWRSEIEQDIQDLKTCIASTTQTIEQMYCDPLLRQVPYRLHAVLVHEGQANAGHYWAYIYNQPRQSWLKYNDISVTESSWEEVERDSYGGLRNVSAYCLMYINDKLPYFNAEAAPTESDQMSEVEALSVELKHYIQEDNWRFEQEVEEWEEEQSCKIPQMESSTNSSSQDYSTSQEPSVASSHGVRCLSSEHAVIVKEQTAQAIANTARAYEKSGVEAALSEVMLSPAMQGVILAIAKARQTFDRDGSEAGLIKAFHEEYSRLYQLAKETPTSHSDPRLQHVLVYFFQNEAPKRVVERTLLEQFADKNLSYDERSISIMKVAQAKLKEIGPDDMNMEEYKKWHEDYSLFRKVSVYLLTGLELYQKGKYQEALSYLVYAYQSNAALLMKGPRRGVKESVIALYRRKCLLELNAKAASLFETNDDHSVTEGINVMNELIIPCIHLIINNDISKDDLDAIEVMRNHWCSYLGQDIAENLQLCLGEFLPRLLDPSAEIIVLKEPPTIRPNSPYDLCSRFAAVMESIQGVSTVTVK
inactive: [1]; compound concentration: 50uM -0.197 | [1]; compound concentration: 200uM -0.68 | [2]; compound concentration: 50uM -0.572 | [2]; compound concentration: 200uM -0.911 | [3]; compound concentration: 50uM -0.195 | [3]; compound concentration: 200uM -0.692 | [4]; compound concentration: 50uM -0.172 | [4]; compound concentration: 200uM -0.467 | [5]; compound concentration: 50uM -0.253 | [5]; compound concentration: 200uM -0.826 | [6]; compound concentration: 50uM -0.496 | [7]; compound concentration: 50uM -0.15 | [7]; compound concentration: 200uM -0.716 | [8]; compound concentration: 50uM -0.192 | [8]; compound concentration: 200uM -0.624 | [9]; compound concentration: 50uM -0.468 | [10]; compound concentration: 50uM -0.0425 | [10]; compound concentration: 200uM -0.313 | [11]; compound concentration: 50uM -0.263 | [11]; compound concentration: 200uM -0.626 | [12]; compound concentration: 50uM -0.164 | [12]; compound concentration: 200uM -0.586 | [13]; compound concentration: 50uM -0.108 | [13]; compound concentration: 200uM -0.622 | [14]; compound concentration: 50uM -0.259 | [14]; compound concentration: 200uM -0.947 | [15]; compound concentration: 50uM -0.134
active: [6]; compound concentration: 200uM -1.71 | [9]; compound concentration: 200uM -1.28 | [15]; compound concentration: 200uM -1.12
